SMILES strings stand for the structures. “And” between values parts separate entries of the source, which are not always exact repeats. Equal entries are not always repeated. The source made the active and inactive calls. Unless noted, no stated cut-off is given here; in the data, active means inhibition above about 80%; inactive means the rest.

Assay [1] in a line: LFS_MB_1R medulloblastoma cell growth inhibition, synergistic combos for chromothripsis tumors, cisplatin or BGB combos (AID 1671452).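 Further: cells exposed for 96 hours before readout.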 The settings on record: LFS_MB_1R medulloblastoma cells, stronger effect = higher value.
Assay [2] in a line: CRL2098 osteosarcoma cell growth inhibition, synergistic combos for chromothripsis tumors, BGB or cisplatin IC20 combos (AID 1671454).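 Further: cells exposed for 96 h before readout; 0% = vehicle DMSO and 100% = killing by high DMSO.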 Particulars: CRL2098 osteosarcoma cells, drug combinations, stronger effect = higher value.
The nature of assay [3]: HD-MB03 medulloblastoma cell growth inhibition, synergistic combos for chromothripsis tumors, BGB or cisplatin IC20 combos (AID 1671455; in the data active means inhibition above about 83%;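 further: 0% = vehicle DMSO and 100% = high DMSO as cytotoxic control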). The settings on record: HD-MB03 medulloblastoma cells, stronger effect = higher value.
Assay [4] can be described thus: UWB1.289 ovarian carcinoma cell growth inhibition, synergistic combos for chromothripsis tumors, BGB or cisplatin combos (AID 1671456).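 Further: cells exposed to compound for four days; 0% = vehicle DMSO and 100% = killing by high DMSO.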 The settings on record: UWB1.289 ovarian carcinoma cells, stronger effect = higher value.
The nature of assay [5]: LFS_MB_2R medulloblastoma cell growth inhibition, synergistic combos for chromothripsis tumors, cisplatin combos (AID 1671457).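 Further: cells exposed to compound for four days before readout.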 Particulars: LFS_MB_2R medulloblastoma cells, stronger effect = higher value.
Assay [6] can be described thus: UWB1.289_BRCA1 ovarian cancer growth, cell-based, BGB or cisplatin combinations (AID 1671459). Particulars: UWB1.289 BRCA1 ovarian carcinoma, drug combinations, stronger effect = higher value.
Assay [7] is described as follows: human astrocyte viability loss, single and combined drugs, cytotoxicity control for chromothriptic childhood tumor combination screen, cell-based, BGB or cisplatin IC20 combos (AID 1671460).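 Further: cells exposed to compounds for 96 hours before viability readout; 0% = vehicle and 100% = killing control.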 The settings on record: Human astrocytes, drug combinations, stronger effect = higher value.
The target in assay [8] is NAD(+) hydrolase SARM1 (Homo sapiens) (UniProt Q6SZW1). The assay can be described thus: SARM1 TIR NADase inhibitors, cell lysate, NAD-Glo luminescence (AID 1508614;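 active means compound whose remaining NAD level is above about 45 nM, limit read from the data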). Particulars: SAM-TIR HEK293T lysate NADase, at 1 µM, stronger effect = higher value.
Assay [9] can be described thus: liver-stage malaria parasite growth inhibition, primary screen, cell-based, HepG2, luciferase luminescence, HepG2 viability (AID 624349; in the data active means parasite load remaining mostly below about 12%, no sharp cut-off; inactive means mostly above about 10%;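 further: 100% = mean of DMSO negative control wells on the same plate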). The settings on record: P. berghei liver stage in HepG2, luciferase luminescence, concentration not given here; parasite load remaining: stronger effect = lower value; viability: measured here: HepG2 viability without parasites.
The nature of assay [10]: phospholipid biosynthesis inhibitors in animal cells, primary screen, cell-based, LOPAC library, screen 4 (AID 1347384; call rule not given here). Particulars: phospholipid biosynthesis inhibition screen, at 10 µM.
The nature of assay [11]: kinase inhibitors against Plasmodium liver-stage infection, cell-based, known kinase inhibitor set, luminescence, hepatoma host viability (AID 624392; call rule not given here;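 further: infected cells incubated roughly two days before readout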). Particulars: Plasmodium liver stage in hepatoma cells, luciferase luminescence, concentration not given here; liver cell % of control: measured here: host liver cell viability; parasite % of control: stronger effect = lower value.
The nature of assay [12]: hESC survival regulators, cell-based (AID 493140; call rule not given here;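 further: cells exposed to compounds for four days before counting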). Particulars: human embryonic stem cell survival screen; stronger effect = higher value.
For assay [13], the system named is Hepatitis C virus NS3 helicase. The assay can be described thus: HCV NS3 helicase inhibitors, primary screen, biochemical, fluorescence polarization, LOPAC1280 library (AID 687035; in the data active means inhibition above about 37%). Particulars: Purified HCV NS3 helicase, Cy5-dT15 ssDNA binding fluorescence polarization; stronger effect = higher value; concentration not given here.
Assay [14] in a line: Cy5 fluorescence quenching or enhancement artefacts, artefact control for HCV NS3 helicase inhibitor project, biochemical, LOPAC1280 (AID 687037; call rule not given here). Particulars: Cy5-DNA-NS3h complex fluorescence interference counterscreen.
The nature of assay [15]: viability rescue of complex I mutant cybrids, primary screen, cell-based, galactose medium, ATP luminescence (AID 1645843;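 active means z-score of at least 1.8 in each of two replicates, scored against plate mean and spread of sample wells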;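 further: positive z means more ATP and so rescue of galactose-driven cybrid death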). Particulars: complex I mutant cybrid cells, 72 h, stronger effect = higher value.
Where [16] appears, read: measured here: combination with BGB IC40, at 0.05 µM.
Setting [17] is: measured here: combination with cisplatin, at 0.5 µM.
[18] abbreviates: measured here: combination with cisplatin, at 5 µM.
Setting [19] is: measured here: combination with BGB at IC20, at 0.5 µM.
[20] abbreviates: measured here: combination with cisplatin at IC20, at 0.5 µM.
[21] abbreviates: measured here: combo with BGB at IC20, at 0.5 µM.
Setting [22] is: measured here: combo with cisplatin at IC20, at 0.5 µM.
[23] abbreviates: measured here: inhibition with BGB combination, at 0.05 µM.
The mark [24] stands for this setting: measured here: inhibition with cisplatin combination, at 0.05 µM.
Setting [25] is: BGB combination, concentration series, at 5 µM.
Where [26] appears, read: cisplatin combination, concentration series, at 5 µM.
Setting [27] is: measured here: combo with BGB IC20, at 0.5 µM.
The mark [28] stands for this setting: measured here: combo with cisplatin IC20, at 0.5 µM.

Chain of NAD(+) hydrolase SARM1 (Homo sapiens) (Q6SZW1 whole entry, looked up): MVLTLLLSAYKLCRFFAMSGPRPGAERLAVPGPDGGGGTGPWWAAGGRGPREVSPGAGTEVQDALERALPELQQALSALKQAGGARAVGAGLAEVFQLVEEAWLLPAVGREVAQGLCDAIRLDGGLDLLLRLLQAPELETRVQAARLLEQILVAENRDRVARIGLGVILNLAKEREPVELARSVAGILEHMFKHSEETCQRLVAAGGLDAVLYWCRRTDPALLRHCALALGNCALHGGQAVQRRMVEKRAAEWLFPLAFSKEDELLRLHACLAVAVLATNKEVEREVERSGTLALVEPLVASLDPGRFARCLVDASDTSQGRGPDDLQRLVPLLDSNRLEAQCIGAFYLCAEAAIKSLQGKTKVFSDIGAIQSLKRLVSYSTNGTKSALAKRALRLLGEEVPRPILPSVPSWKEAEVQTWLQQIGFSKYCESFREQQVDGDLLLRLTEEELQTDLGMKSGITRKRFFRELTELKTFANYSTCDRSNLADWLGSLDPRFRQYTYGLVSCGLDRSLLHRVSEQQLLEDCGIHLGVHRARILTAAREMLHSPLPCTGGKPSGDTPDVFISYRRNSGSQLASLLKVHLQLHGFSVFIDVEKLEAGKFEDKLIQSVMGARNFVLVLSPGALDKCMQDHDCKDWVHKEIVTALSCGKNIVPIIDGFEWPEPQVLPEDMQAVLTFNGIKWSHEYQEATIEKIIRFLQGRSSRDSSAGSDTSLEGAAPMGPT

`O=C(O)[C@H](Cc1c[nH]c2ccccc12)N1C(=O)c2ccccc2C1=O`: the inhibition was -21% (inactive) in assay [1] (at 0.5 µM); -49.9% in assay [1] (setting [16]); -9.64% in assay [1] (setting [17]); -81.2% in assay [1] (setting [18]); -82% (inactive) in assay [2] (at 0.5 µM); -46.6% in assay [2] (setting [19]). Besides, the inhibition was -131% in assay [2] (setting [20]); -20.5% (inactive) in assay [3] (at 0.5 µM); -26.8% in assay [3] (setting [21]); -27.1% in assay [3] (setting [22]); -10.8% (inactive) in [4] (at 0.5 µM); -20.2% in assay [4] (setting [23]). In addition, the inhibition in [4] (setting [24]) is -43.5%; in assay [5] (at 0.5 µM), -17.3% (inactive); in assay [5] (setting [17]), -13%; in assay [5] (setting [18]), -8.45%; in [6] (setting [25]), -11.5%; in [6] (at 0.5 µM) it was -15.7% (inactive). Further, the inhibition in [6] (setting [26]) is -28.9%; in assay [7] (at 0.5 µM), -2.94% (inactive); in assay [7] (setting [27]) it was -8.01%; in [7] (setting [28]), 4.01%.

In the case of `C[C@]1(c2nc3c(C(N)=O)cccc3[nH]2)CCCN1`, the inhibition was -23.5% (inactive) and -13.6% (inactive) in assay [1] (at 0.5 µM); -41.9% and -23.5% in assay [1] (setting [16]); -45.7% and 4.68% in assay [1] (setting [17]); -38.3% and -18.5% in assay [1] (setting [18]); -49.8% (inactive) and -59.1% (inactive) in assay [2] (at 0.5 µM); -12.1% and -70.3% in [2] (setting [19]). For the same compound, the inhibition in assay [2] (setting [20]) is -110% and -65.8%; in [3] (at 0.5 µM) it was -8.8% (inactive) and -9.57% (inactive); in [3] (setting [21]) it was -16.2% and -2.73%; in assay [3] (setting [22]), -3.64% and -17.6%; in [4] (at 0.5 µM) it was -9.31% (inactive) and 2.13% (inactive); in [4] (setting [23]), -8.28% and -17%. In addition, the inhibition was -23.7% and -11.7% in [4] (setting [24]); -25% (inactive) and -15.4% (inactive) in [5] (at 0.5 µM); -36.7% and -21.6% in assay [5] (setting [17]); -29.1% and -120% in [5] (setting [18]); 10.2% and -0.186% in assay [6] (setting [25]); -7.22% (inactive) and -0.79% (inactive) in [6] (at 0.5 µM). The inhibition in assay [6] (setting [26]) was -4.84% and 4.22%; in [7] (at 0.5 µM), 9.85% (inactive) and -2.9% (inactive); in assay [7] (setting [27]), -1.53% and -5.78%; in assay [7] (setting [28]), 9.8% and -13.1%.

Consider `C[C@H]1[C@H](OC(=O)CCC(=O)O)O[C@@H]2O[C@@]3(C)CC[C@H]4[C@H](C)CC[C@@H]1[C@@]24OO3`, for which the remaining NAD in [8] was 10 nM (inactive).

Consider `O=C1NCCc2[nH]c(-c3ccncc3)cc21`, for which, in assay [9], the parasite load remaining was 110% (inactive) and the viability was 61.5%. Besides, the compound was called inactive in assay [10].

As for `CCN(CCO)CCCOc1ccc2c(Nc3cc(CC(=O)Nc4cccc(F)c4)[nH]n3)ncnc2c1`, in assay [11], the parasite % of control was 144% (inactive) and 137% (inactive) and 97.1% (inactive).

Turning to `O=C1NC(=O)/C(=C/c2cccc(C(F)(F)F)c2)S1`, in assay [9], the parasite load remaining is 38.3% (inactive) and the viability is 85%.

Regarding `CN(C(Cc1ccc(OS(=O)(=O)c2cccc3cnccc23)cc1)C(=O)N1CCN(c2ccccc2)CC1)S(=O)(=O)c1cccc2cnccc12` (centres undefined), the survival in [12] was 94.6 (inactive).

Turning to `CN1CC(=O)NC1=NC(=O)Nc1cccc(Cl)c1`, the inhibition in assay [13] is -2% (inactive). Besides, the fluorescence ratio (interference) in [14] was 1 (inactive). The result in assay [10] was inactive.

For the compound `COc1ccc2c(c1)c(C1=C(c3c[nH]c4ccccc34)C(=O)NC1=O)cn2CCCN(C)C`, in assay [9], the parasite load remaining was 27.6% (inactive) and the viability worked out at 93.9%.

As for `CS(=O)(=O)c1ccc(C(=O)Nc2ccc(Cl)c(-c3ccccn3)c2)c(Cl)c1`, the z-score in assay [15] is 0.355 (inactive).

Take `CN(C)c1ccccc1CN1CCCN(Cc2ccccc2N(C)C)C1c1ccncc1`: the compound was classed as inactive in assay [10].

In the case of `C=CC[N+]1([C@H]2C[C@H]3[C@@H]4CC[C@H]5C[C@H](O)[C@@H](N6CCOCC6)C[C@]5(C)[C@H]4CC[C@]3(C)[C@H]2OC(C)=O)CCCC1`, in assay [9], the parasite load remaining is 25.4% (inactive) and the viability was 138%. Besides, the z-score in assay [15] was 0.25 (inactive).

Take `O=C(Nc1cc(Cl)cc2c1[nH]c1cnccc12)c1cccnc1`: in assay [9], the parasite load remaining is 33.8% (inactive) and the viability amounted to 87.1%.

The record behind these values is PubChem BioAssay.
